# Screens as filed in PubChem BioAssay.
# Sampled rows, rich in hits. Any-hit rate of the full collection: about 20%.
# CHX counter: affects cycloheximide protein synthesis inhibition readout, counter-screen | AID 2314 | max response, % | cell reporter, cycloheximide protein synthesis inhibition counterscreen | hit rate 12% among 300,000; in the data active = max response mostly above about 13%, no sharp cut-off; inactive = mostly below about 14%; also: read at 38.3 µM for the half of the compounds with a filed dose; 0% is about no effect
# HCMV inh: inhibitors of human cytomegalovirus. AID 1259415. hit rate 4.5% among 410,000. HFF cells, HCMV-luciferase reporter, 72 h; hits give low values. activity change, negative = inhibition, % at 57.5 µM; in the data active = activity change below about -60%; inconclusive = no clear call, values can overlap the other calls; inactive = above about -39%; also: % is scaled to controls: 0 for no effect and ±100 for the full control effect
#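 Cell-based, HFFs, 1000 cells/well, 16 h 37C; cpds in DMSO + HCMV-luc, MOI 1 PFU/cell; 72 h 37C; OneGlo luminescence after 5 min RT; norm. to buffer vs Salinomycin 10uM.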
# Pf growth 96h: P. falciparum growth inhibition at 96 hour, primary screen for plastid delayed-death inhibitors | P. falciparum luciferase reporter growth, 96 h | Potency, µM (titrated, usually from 28.7 µM), inactives show at the highest dose activity change, negative = inhibition, actives largely listed as inhibitors | hit rate 6.9% among 320,000; also: potency is read from the fitted curve at half-maximal effect; % is scaled to controls: 0 for no effect and ±100 for the full control effect
#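 Readout is luminescence from an integrated firefly luciferase in P. falciparum. Red cells, 2% hematocrit and 0.05% parasitemia final, were cultured with compound through two parasite generations (96 hours) at 37 C, 5% CO2.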
# Shiga inhibitor: blocks Shiga toxin action in Vero cells; hit rate 9.2% among 290,000; Vero cells, Shiga toxin protein synthesis inhibition reporter; AID 2315; inhibition, % at 38.7 µM; in the data active = inhibition mostly above about 28%, no sharp cut-off; inactive = mostly below about 43%; also: 0% is about no effect
# Pf growth 48h: P. falciparum growth inhibition at 48 hours (one generation); P. falciparum luciferase growth in erythrocytes, 48 h; Potency, µM (highest dose often 28.7 µM), inactives show top-dose activity change, negative = inhibition, most hits filed as inhibitors; hit rate 5.9% among 310,000; also: potency is read from the fitted curve at half-maximal effect; % is scaled to controls: 0 for no effect and ±100 for the full control effect
#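 Here the parasites carry a stable luciferase gene and grow inside erythrocytes in Albumax-based RPMI medium with compound for one erythrocytic cycle. Activity is scored as loss of luminescent signal.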
# * marks the source's active call; other numbers are inactive results; i = inactive; ? = inconclusive; nt = no result given; + = active, no number; ! = not confirmed by another sample; [ ] = dose if it differs, or a comment. Unless noted, calls follow the shape of the dose curve; as a rule, active = well fitted inhibition curve with a large enough effect; inconclusive = small, poorly fitted or top-dose-only effect, or another doubt; inactive = no such curve, though single readings can be large or run the other way.
SMILES,CHX counter,HCMV inh,Pf growth 96h,Shiga inhibitor,Pf growth 48h
O=[N+]([O-])c1ccc(N2CCCCC2)cc1,27*,-14,27%,45,34%
NC(=O)CC(NC(=O)c1cccc(Br)c1)c1ccc(NC2CCC2)c([N+](=O)[O-])c1 (centres undefined),-1,-4,-20%,-2,29%
CN1c2cccc3cccc(c23)N(C)C1(C)C,-2,9,62%,-5,?
CNC(=S)Nc1ccc(-c2nc3ccc(C)cc3s2)cc1,30*,88,i,95*,i
Cn1nnnc1SCC(=O)N1N=C(c2ccc(Cl)cc2)CC1c1ccco1 (centres undefined),nt,37,nt,nt,nt
C/C(=N\NC(=O)c1ccccc1O)C1C(=O)c2ccccc2C1=O,29*,?,?,36,nt
CCOC(=O)c1c(C)oc2cc(Cl)c(O)c(CN(C)C)c12,39*,-14,?,69*,?
COc1ccc(C2OC(=O)CC2C(=O)NCc2ccc(C)cc2)cc1OC (centres undefined),-3,-3,9.3µM*,-8,-23%
COc1cc(/C=N/NC(N)=O)cc([N+](=O)[O-])c1O,-1,-8,37%,-3,22%
O=C(c1cc(C(=O)c2ccco2)cc(C(=O)c2ccco2)c1)c1ccco1,2,-13,82%,-9,35%
COc1cccc(N2CCN(C(=O)CCC(=O)c3ccc(Cl)s3)CC2)c1,nt,0,11%,nt,8%
O=C(Nc1ccc(-c2nc3ccccc3s2)c(OC(=O)c2ccccc2)c1)c1ccccc1,30*,-21,3%,26,135%
CC(=O)c1sc(NC(=O)c2ccc(F)cc2)nc1-c1ccccc1,25,-1,39%,60,59%
Cc1ccc(-c2nnn(CC(=O)N(CC(=O)NC3CCCC3)c3cnc4ccccc4c3)n2)o1,1,-103*,9.3µM*,-16,?
COC(=O)/C(C#N)=C/c1cc(C)sc1C,1,9,-3%,-8,21%
O=C(Cn1nnc(-c2cccs2)n1)NCCc1ccccc1,20*,17,?,29,17%
Cc1cccc(C)c1NC(=O)C(c1ccccc1OC(F)(F)F)N1CCN(C)CC1 (centres undefined),nt,-62*,nt,nt,nt
CCNC(=O)C/C(C)=N/NC(=O)C12CC3CC(CC(C3)C1)C2,20*,2,?,41,?
N/C(=N\OC(=O)COc1ccccc1Cl)c1ccc(Cl)cc1,15*,-7,?,+,8%
COc1ccc(N(CC(=O)N2CCCC2)S(=O)(=O)c2ccc(NC(C)=O)cc2)cc1,-2,-21,13%,-8,-10%
Cn1c(NN)nc2sc3c(c2c1=O)CC(C)(C)OC3,-3,17,9%,16,?
CCCC(C)NNC(=O)c1cc2ccccc2[nH]1 (centres undefined),-2,87,25%,20,59%
CC(C)Nc1nc(NCCOc2ccccc2Cl)c2sc(-c3ccccc3)cc2n1,nt,-101*,nt,nt,nt
CCN(CC)c1ccc(NC(=O)COc2ccccc2C)cc1S(=O)(=O)Nc1ccccc1OC,-1,?,?,-14,9.3µM*
COc1cccc(N2CCN(C(=O)C3CCCN(c4ncnc5c4nc4n5CCCCC4)C3)CC2)c1 (centres undefined),-7,?,10µM*,-5,?
SMILES,CHX counter,HCMV inh,Pf growth 96h,Shiga inhibitor,Pf growth 48h
O=C1CCCCC/C1=N/Nc1ccc(OCc2ccccc2)cc1,12*,27,47%,28,11%
COc1cc(NC(=O)c2ccccc2)c(OC)cc1NC(=O)Cc1ccc(F)cc1,-3,-25,?,-8,?
CNC(=O)N(O)C1N(c2ccccc2)C(=S)SC1(C)C (centres undefined),7,26,2.1µM*,-9,0%
COc1cc2cc(Oc3ccc4ccc(=O)oc4c3)c(=O)oc2cc1OC(=O)C=C(C)C,-4,nt,63%,-6,-22%
CCC1CCCCN1S(=O)(=O)c1ccc(NC(=O)c2nc(S(C)(=O)=O)ncc2Cl)cc1 (centres undefined),-7,-113*,-13%,-20,25%
COc1ccc(N2C(=O)CC(NCCNc3ccc([N+](=O)[O-])cn3)C2=O)cc1 (centres undefined),-1,1,107%,-9,-6%
COc1ccc(OC)c(/C(O)=C/C(=O)C(=O)Nc2ccccc2OC)c1,2,12,15µM*,27,nt
O=C(CN1CCC(C(=O)c2ccc(F)cc2)CC1)Nc1ccccc1Cl,13,-34,18%,-3,11%
Cc1cnc(C(=O)NCCc2ccc(S(=O)(=O)NC(=O)NC3CCCCC3)cc2)cn1,-4,20,6.7µM*!,-10,-17%
COCCN(CCOC)C(=O)c1cc2c(=O)n3ccccc3nc2n1C,nt,-2,nt,nt,nt
C[C@H](OC(=O)N1CCN(C(c2ccccc2)c2ccccc2)CC1)[C@@H]1O[C@@]2(C)CCC[C@H]1O2,nt,?,4.7µM*,nt,6.6µM*
C=C1CC(COc2cc(=O)oc3ccccc23)(c2ccccc2)OC1=O (centres undefined),nt,216,nt,nt,nt
Cn1c(=O)c2c(nc(NCc3ccco3)n2C)n(C)c1=O,-1,16,nt,-22,8%
COCCN(C(=O)COC(=O)c1ccc(Cl)nc1)c1c(N)n(Cc2ccccc2)c(=O)[nH]c1=O,nt,-27,15%,nt,?
O=C(CN1C(=O)NC2(CCCCCCC2)C1=O)Nc1c(Cl)cccc1Cl,nt,52,nt,nt,nt
CCOc1ccc(NC(=O)CCCc2nc(-c3cccc(OC)c3)no2)cc1,nt,-9,nt,nt,nt
CCOC(=O)/C=C/C(=O)Nc1ccc(S(=O)(=O)Nc2nccs2)cc1,0,3,71%,-2,?
NC(=S)n1[nH]c(-c2ccc([N+](=O)[O-])cc2)c(N=Nc2cccc([N+](=O)[O-])c2)c1=O,5,-72*,4%,15,?
CCOc1ccc(NC(=O)CN(C)C(=O)C2CSC3(C)CCC(=O)N23)cc1OCC (centres undefined),nt,35,?,nt,?
O=C(N/N=C/c1cccs1)c1[nH]ncc1Br,55*,73,92%,118*,45%
COC(=O)CCn1[nH]c(=O)c2ccccc2c1=O,-2,42,9.3µM*,-10,0%
NCCCC[C@@H](C(=O)NCCCCCCCCCCC(=O)N1CCNCC1)n1cc(CCCC(=O)O)nn1,nt,nt,61%,nt,-7%
COc1ccccc1Nc1nc(N)nc(CN2CCN(Cc3ccccc3)CC2)n1,0,22,?,-11,?
O=C1C=C(N2CCN(C3=CC(=O)CCC3)CC2)CCC1,-2,-9,nt,-16,7%
CN(CC(=O)Nc1ccc(F)c(F)c1F)C(=O)c1n[nH]c(=O)c2ccccc12,nt,-22,nt,nt,nt
CCn1cc(C(=O)NCc2ccccc2OC)c(=O)c2cc(S(=O)(=O)N3CCCCC3)ccc21,nt,-77*,nt,nt,nt
COC(=O)N1C(=O)[C@](CC(C)C)(c2ccccc2)N1C(=O)OC,15*,30,94%,-1,21%
COc1ccc(N=c2oc3ccc(OC)cc3cc2-c2nc3ccccc3[nH]2)cc1,28*,48,17%,162*,17%
